Test results published in PMC2807882, “Conservation of DNA-binding specificity and oligomerisation properties within the p53 family”.

Assays:
Assay in all cases: fluorescence anisotropy competition titration; 25 mM sodium phosphate (purification buffer pH 7.2), 225 mM NaCl, 10% v/v glycerol, 5 mM DTT, 0.2 mg/mL BSA, 22 C; low values mean tight binding
Conditions in all cases: protein: recombinant; tags: N-terminal 6xHis-lipoyl-TEV tag, cleaved; chain copies: 4; dsDNA, one strand shown
[1] = target: T1, Dmp53 (Drosophila melanogaster, UniProt Q9N6D8 1-385)
T1 sequence: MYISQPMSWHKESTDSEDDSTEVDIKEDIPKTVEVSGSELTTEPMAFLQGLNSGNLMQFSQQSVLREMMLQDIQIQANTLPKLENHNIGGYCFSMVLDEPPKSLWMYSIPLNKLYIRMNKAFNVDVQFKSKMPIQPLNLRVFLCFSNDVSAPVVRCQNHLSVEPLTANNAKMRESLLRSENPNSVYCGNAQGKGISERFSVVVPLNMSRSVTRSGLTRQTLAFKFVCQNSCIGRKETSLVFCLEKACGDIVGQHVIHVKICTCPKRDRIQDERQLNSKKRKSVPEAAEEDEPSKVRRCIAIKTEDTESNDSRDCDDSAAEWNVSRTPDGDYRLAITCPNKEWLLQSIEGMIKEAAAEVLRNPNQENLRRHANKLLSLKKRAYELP

[2] = target: T2, Drp53 (Danio rerio, UniProt P79734 1-373)
T2 sequence: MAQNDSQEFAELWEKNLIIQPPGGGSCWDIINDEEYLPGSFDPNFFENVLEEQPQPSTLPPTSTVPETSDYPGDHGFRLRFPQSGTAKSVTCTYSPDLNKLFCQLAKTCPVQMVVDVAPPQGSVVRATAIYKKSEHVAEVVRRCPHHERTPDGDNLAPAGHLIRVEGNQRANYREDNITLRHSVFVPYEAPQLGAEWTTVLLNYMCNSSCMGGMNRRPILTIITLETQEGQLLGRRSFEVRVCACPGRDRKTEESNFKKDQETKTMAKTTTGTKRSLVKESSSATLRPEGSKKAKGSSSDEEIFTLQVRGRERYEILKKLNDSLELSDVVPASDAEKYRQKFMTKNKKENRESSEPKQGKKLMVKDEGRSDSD

[3] = target: Hsp53 (Homo sapiens, UniProt P04637 1-393)
Chain of Hsp53 (P04637 whole entry): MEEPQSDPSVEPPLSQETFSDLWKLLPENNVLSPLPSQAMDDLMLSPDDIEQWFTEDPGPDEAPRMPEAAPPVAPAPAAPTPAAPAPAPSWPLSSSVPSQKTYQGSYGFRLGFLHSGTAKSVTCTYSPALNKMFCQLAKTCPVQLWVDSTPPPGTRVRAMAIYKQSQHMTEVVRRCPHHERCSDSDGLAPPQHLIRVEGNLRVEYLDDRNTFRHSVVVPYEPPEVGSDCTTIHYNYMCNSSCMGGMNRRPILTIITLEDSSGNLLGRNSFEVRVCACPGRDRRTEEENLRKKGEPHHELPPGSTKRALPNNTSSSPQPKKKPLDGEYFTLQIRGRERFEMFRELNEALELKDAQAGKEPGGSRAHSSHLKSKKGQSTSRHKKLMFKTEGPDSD

[4] = target: Xlp53 (Xenopus laevis, UniProt Q7T1D0 1-362)
Chain of Xlp53 (Q7T1D0 entry or part of it): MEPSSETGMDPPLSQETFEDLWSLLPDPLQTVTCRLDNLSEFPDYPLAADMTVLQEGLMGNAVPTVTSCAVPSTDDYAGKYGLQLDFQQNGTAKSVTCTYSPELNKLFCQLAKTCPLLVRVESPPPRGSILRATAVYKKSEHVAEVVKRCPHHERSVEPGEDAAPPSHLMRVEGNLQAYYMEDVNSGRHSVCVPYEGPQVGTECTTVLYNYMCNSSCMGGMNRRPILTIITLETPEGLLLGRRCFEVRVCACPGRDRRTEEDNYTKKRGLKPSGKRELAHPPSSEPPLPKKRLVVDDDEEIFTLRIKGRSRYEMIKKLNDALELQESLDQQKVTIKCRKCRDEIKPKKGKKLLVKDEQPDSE

[5] = target: T3, ΔNp63α (Homo sapiens, UniProt Q9H3D4-2 1-586)
T3 sequence: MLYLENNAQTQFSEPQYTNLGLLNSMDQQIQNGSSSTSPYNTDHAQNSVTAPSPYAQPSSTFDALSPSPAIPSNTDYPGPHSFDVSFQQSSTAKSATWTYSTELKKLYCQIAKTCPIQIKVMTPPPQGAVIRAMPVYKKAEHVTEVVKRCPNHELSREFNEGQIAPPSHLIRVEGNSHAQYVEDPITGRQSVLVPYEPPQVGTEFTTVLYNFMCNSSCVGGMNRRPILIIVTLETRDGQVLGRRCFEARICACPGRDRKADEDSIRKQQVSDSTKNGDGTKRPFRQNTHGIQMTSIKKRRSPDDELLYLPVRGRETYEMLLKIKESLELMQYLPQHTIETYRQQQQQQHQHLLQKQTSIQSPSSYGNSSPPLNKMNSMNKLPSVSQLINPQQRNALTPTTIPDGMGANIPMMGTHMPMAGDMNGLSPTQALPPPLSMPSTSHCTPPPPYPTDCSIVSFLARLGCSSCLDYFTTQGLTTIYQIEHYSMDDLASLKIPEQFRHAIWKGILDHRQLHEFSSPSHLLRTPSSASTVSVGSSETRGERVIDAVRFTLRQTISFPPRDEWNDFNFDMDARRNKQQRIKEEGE

[6] = target: T4, ΔNp63β (Homo sapiens, UniProt Q9H3D4-4 1-461)
T4 sequence: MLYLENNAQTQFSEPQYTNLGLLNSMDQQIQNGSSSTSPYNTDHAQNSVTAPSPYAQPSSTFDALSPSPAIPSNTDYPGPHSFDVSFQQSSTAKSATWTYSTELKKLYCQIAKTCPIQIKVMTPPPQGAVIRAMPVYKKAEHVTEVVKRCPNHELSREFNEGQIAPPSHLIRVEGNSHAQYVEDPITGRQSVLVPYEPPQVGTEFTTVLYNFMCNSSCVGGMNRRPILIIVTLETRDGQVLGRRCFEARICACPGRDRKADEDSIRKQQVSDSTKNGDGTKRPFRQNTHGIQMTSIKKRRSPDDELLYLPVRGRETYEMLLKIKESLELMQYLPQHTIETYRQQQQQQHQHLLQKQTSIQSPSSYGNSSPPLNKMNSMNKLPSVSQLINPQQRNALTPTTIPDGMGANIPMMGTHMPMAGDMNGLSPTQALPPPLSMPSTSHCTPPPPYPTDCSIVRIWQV

[7] = target: T5, ΔNp63γ (Homo sapiens, UniProt Q9H3D4-6 1-393)
T5 sequence: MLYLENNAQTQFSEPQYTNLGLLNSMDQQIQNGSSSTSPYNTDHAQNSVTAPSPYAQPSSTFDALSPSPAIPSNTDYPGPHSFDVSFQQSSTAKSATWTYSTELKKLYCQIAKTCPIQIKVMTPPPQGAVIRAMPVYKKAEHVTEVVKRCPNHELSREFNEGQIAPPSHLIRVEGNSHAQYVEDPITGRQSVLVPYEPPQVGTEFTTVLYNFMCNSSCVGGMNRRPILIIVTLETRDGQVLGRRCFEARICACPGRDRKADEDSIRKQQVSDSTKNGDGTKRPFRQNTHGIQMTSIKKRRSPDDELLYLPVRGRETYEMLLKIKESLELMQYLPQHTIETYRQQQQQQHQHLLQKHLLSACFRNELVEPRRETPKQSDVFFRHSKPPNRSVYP

[8] = target: T6, ΔNp73β (Homo sapiens, UniProt O15350-9 1-450)
T6 sequence: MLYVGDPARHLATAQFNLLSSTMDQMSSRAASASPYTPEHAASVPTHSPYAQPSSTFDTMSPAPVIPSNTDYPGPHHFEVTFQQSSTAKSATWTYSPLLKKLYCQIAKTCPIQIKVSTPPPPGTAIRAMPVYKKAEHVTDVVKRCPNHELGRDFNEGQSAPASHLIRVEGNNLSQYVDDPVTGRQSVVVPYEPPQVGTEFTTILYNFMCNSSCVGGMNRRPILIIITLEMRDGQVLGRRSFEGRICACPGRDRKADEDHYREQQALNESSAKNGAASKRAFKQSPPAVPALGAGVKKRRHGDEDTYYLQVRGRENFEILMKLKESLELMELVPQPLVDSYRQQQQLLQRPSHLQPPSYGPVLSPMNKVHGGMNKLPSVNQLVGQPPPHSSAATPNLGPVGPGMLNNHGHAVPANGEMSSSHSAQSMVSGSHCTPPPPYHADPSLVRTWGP

[9] = target: Mmp53 (Mus musculus, UniProt P02340 1-390)
Chain of Mmp53 (P02340 whole entry): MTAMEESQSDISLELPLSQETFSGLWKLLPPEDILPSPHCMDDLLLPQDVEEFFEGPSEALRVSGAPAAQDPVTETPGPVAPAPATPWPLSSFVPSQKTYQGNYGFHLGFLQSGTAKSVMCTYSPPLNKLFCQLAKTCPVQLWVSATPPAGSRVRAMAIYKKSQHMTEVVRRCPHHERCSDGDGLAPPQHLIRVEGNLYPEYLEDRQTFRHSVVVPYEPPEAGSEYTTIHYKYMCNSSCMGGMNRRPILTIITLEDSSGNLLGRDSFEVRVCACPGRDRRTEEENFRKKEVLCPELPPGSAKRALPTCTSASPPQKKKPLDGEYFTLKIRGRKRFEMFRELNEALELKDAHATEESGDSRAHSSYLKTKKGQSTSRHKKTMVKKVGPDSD

[10] = target: T7, p73CT (Homo sapiens, UniProt O15350 104-383)
T7 sequence: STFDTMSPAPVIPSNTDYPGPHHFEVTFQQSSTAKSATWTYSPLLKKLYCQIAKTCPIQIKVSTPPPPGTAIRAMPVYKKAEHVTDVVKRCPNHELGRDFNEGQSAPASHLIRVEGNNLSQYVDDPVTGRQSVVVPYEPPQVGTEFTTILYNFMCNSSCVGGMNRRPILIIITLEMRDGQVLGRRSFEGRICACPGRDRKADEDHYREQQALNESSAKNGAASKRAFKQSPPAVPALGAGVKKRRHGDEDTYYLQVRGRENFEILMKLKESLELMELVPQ

Sequence | binding signal [1] | binding signal [2] | binding signal [3] | binding signal [4] | binding signal [5] | binding signal [6] | binding signal [7] | binding signal [8] | binding signal [9] | binding signal [10]
CGCGGACATGTACGGACATGTCCCGC | 0.07 delta log10 Kd | 0.39 delta log10 Kd | 0.34 delta log10 Kd | 0.35 delta log10 Kd | 0.15 delta log10 Kd | 0.29 delta log10 Kd | 0.32 delta log10 Kd | 0.4 delta log10 Kd | 0.27 delta log10 Kd | 0.36 delta log10 Kd
CGCGGACATGTCTGGACATGTCCCGC | 0.03 delta log10 Kd | 0.02 delta log10 Kd | 0.13 delta log10 Kd | 0.07 delta log10 Kd | 0.04 delta log10 Kd | 0.05 delta log10 Kd | 0.05 delta log10 Kd | 0 delta log10 Kd | 0.11 delta log10 Kd | 0.08 delta log10 Kd
CGCGGGCATGTCCGGACATGTCCCGC | 0.25 delta log10 Kd | 0 delta log10 Kd | 0.07 delta log10 Kd | 0.01 delta log10 Kd | – | 0 delta log10 Kd | 0.06 delta log10 Kd | – | 0.03 delta log10 Kd | –
CGCGGACATGTTCGGACATGTCCCGC | 0.17 delta log10 Kd | 0.38 delta log10 Kd | 0.34 delta log10 Kd | 0.39 delta log10 Kd | 0.17 delta log10 Kd | 0.47 delta log10 Kd | 0.33 delta log10 Kd | 0.48 delta log10 Kd | 0.19 delta log10 Kd | 0.36 delta log10 Kd
CGCTGACATGTCCGGACATGTCCCGC | 0.02 delta log10 Kd | 0.22 delta log10 Kd | 0.16 delta log10 Kd | 0.13 delta log10 Kd | 0.08 delta log10 Kd | 0.1 delta log10 Kd | 0.1 delta log10 Kd | 0.11 delta log10 Kd | 0.18 delta log10 Kd | 0.09 delta log10 Kd
CGCGGACACGTCCGGACATGTCCCGC | 0.25 delta log10 Kd | 0.65 delta log10 Kd | 0.53 delta log10 Kd | 0.7 delta log10 Kd | 0.25 delta log10 Kd | 0.57 delta log10 Kd | 0.52 delta log10 Kd | 0.62 delta log10 Kd | 0.36 delta log10 Kd | 0.58 delta log10 Kd
CGCGGAAATGTCCGGACATGTCCCGC | 1.31 delta log10 Kd | 1.13 delta log10 Kd | 0.77 delta log10 Kd | 0.9 delta log10 Kd | 1.08 delta log10 Kd | 0.93 delta log10 Kd | 1.4 delta log10 Kd | 1.49 delta log10 Kd | 0.52 delta log10 Kd | 1.35 delta log10 Kd
CGCAGACATGTCCGGACATGTCCCGC | 0.03 delta log10 Kd | 0.01 delta log10 Kd | 0.01 delta log10 Kd | 0 delta log10 Kd | 0 delta log10 Kd | 0.03 delta log10 Kd | 0.04 delta log10 Kd | 0.01 delta log10 Kd | 0.05 delta log10 Kd | 0.02 delta log10 Kd
CGCGGACATGTGCGGACATGTCCCGC | 0.23 delta log10 Kd | 0.54 delta log10 Kd | 0.49 delta log10 Kd | 0.57 delta log10 Kd | 0.3 delta log10 Kd | 0.46 delta log10 Kd | 0.49 delta log10 Kd | 0.65 delta log10 Kd | 0.36 delta log10 Kd | 0.53 delta log10 Kd
CGCGGACAGGTCCGGACATGTCCCGC | 0.35 delta log10 Kd | 0.65 delta log10 Kd | 0.36 delta log10 Kd | 0.41 delta log10 Kd | 0.17 delta log10 Kd | 0.43 delta log10 Kd | 0.43 delta log10 Kd | 0.49 delta log10 Kd | 0.4 delta log10 Kd | 0.41 delta log10 Kd
CGCGGACATATCCGGACATGTCCCGC | 0.98 delta log10 Kd | 1.14 delta log10 Kd | 0.83 delta log10 Kd | 1.01 delta log10 Kd | 0.92 delta log10 Kd | 1.2 delta log10 Kd | 1.31 delta log10 Kd | 1.32 delta log10 Kd | 0.63 delta log10 Kd | 1.44 delta log10 Kd
CGCGGACATGTCAGGACATGTCCCGC | 0.14 delta log10 Kd | 0.32 delta log10 Kd | 0.31 delta log10 Kd | 0.27 delta log10 Kd | 0.09 delta log10 Kd | 0.13 delta log10 Kd | 0.13 delta log10 Kd | 0.27 delta log10 Kd | 0.2 delta log10 Kd | 0.2 delta log10 Kd
CGCGGACATGTCGGGACATGTCCCGC | 0.02 delta log10 Kd | 0.19 delta log10 Kd | 0.27 delta log10 Kd | 0.22 delta log10 Kd | 0.11 delta log10 Kd | 0.11 delta log10 Kd | 0.1 delta log10 Kd | 0.17 delta log10 Kd | 0.24 delta log10 Kd | 0.17 delta log10 Kd
CGCGGTCATGTCCGGACATGTCCCGC | 0.36 delta log10 Kd | 0.48 delta log10 Kd | 0.42 delta log10 Kd | 0.35 delta log10 Kd | – | 0.53 delta log10 Kd | 0.49 delta log10 Kd | – | 0.29 delta log10 Kd | –
CGCGTACATGTCCGGACATGTCCCGC | 0.12 delta log10 Kd | 0.21 delta log10 Kd | 0.21 delta log10 Kd | 0.13 delta log10 Kd | 0.08 delta log10 Kd | 0.23 delta log10 Kd | 0.21 delta log10 Kd | 0.24 delta log10 Kd | 0.19 delta log10 Kd | 0.24 delta log10 Kd
